Data: PubChem BioAssay
Calls of active or inactive are those of the source.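 How the source made its calls, unless noted: active means inhibition at or above 50% at 10 µM; inactive means inhibition below 50%.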

Key:
[1] = inhibitors of TNFa-induced NFkB p65 translocation, primary screen, imaging, HUVEC, MLSMR starter and 10KST1 sets (AID 438;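 active means inhibition above 20% together with a positive visual image hit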;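 further: compound added about 3h40 before a 20 min TNFalpha stimulation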;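 on inhibition: signal is the nuclear over cytoplasmic p65 intensity ratio per well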); details: HUVEC TNFa-induced p65 nuclear translocation; cell count: measured here: nuclei count (cytotoxicity indicator), at 2.08 µM; inhibition: at 2 µM, stronger effect = higher value, 0% TNFa-plus-vehicle, 100% no-TNFa wells
[2] = inhibitors of mutant huntingtin aggregation, primary screen, imaging, exon1htt(103Q)mCFP cells, high-content imaging (AID 483;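 active means visual image review flags a hit and inhibition of aggregation exceeds 20%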;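 further: compound exposure lasted 3 days before fixation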;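 on nuclei count: percent of the per-plate median nuclei count of sample wells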); details: exon1htt(103Q)mCFP cell line, aggregate imaging, at 2 µM; inhibition of aggregation: stronger effect = higher value; nuclei count: measured here: cell count, toxicity
[3] = inhibitors of E-selectin induction by TNFa, primary screen, imaging, HUVEC, immunofluorescence, MLSMR starter and 10KST1 sets (AID 487;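 active means visually confirmed hit in the image check and inhibition above 20%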;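 on inhibition: signal is fraction of cell area covered by stained E-selectin grains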;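 on nuclei count: 100% = median nuclei count of all wells on the same plate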); details: HUVEC TNFalpha-induced E-selectin immunofluorescence imaging, at 2 µM; inhibition: stronger effect = higher value; nuclei count: measured here: cell number, toxicity
[4] = target: Voltage-gated potassium channel subunit beta-2 (Rattus norvegicus) (UniProt P62483); assay: KvBeta enzyme negative modulators, primary screen, biochemical, NADPH fluorescence (AID 622;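 active means fluorescence slope higher than the sample average by over 3 SD, cut at about -0.22 in these data, passing the limit was not always enough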;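 further: slope of raw intensity against log time taken from 70 to 1610 s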); details: recombinant KvBeta, 4-cyanobenzaldehyde reduction, at 10 µM, stronger effect = higher value
Sequence of Voltage-gated potassium channel subunit beta-2 (Rattus norvegicus) (P62483 whole entry, looked up): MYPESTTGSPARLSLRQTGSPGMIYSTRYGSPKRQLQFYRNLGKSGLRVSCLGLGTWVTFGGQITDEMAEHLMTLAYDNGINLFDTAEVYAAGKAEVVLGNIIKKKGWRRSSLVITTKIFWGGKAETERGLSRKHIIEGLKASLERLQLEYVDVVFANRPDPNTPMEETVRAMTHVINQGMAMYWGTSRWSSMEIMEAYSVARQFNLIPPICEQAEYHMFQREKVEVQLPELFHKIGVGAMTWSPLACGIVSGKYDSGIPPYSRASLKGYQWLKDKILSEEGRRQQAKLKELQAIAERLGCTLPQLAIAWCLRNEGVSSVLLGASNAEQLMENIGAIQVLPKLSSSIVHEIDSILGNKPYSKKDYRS

[5] = target: Voltage-gated potassium channel subunit beta-2 (Rattus norvegicus) (UniProt P62483); assay: KvBeta positive modulators, primary screen, biochemical, NADPH fluorescence (AID 623;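 active means NADPH fluorescence slope more negative than the mean of all samples by about 3 SD, 99.7% confidence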;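 further: fluorescence intensity change per second fitted from 20 to 320 s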); details: Recombinant KvBeta, NADPH fluorescence decrease slope, 10 min; at 10 µM; stronger effect = lower value
[6] = target: Alpha-2C adrenergic receptor (Homo sapiens) (UniProt P18825); assay: modulators of alpha2C/GIRK thallium flux, primary screen, cell-based, HEK293 alpha2C/GIRK1/2 (AID 624;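 active means fluorescence slope after compound addition differing from the mean of all screened samples at 99.7% confidence, in either direction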;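 further: slope of fluorescence ratio to pre-addition baseline per second over 15 to 24 s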); details: thallium flux BTC fluorescence, at 10 µM, actives lie on both sides
Sequence of Alpha-2C adrenergic receptor (Homo sapiens) (P18825 whole entry, looked up): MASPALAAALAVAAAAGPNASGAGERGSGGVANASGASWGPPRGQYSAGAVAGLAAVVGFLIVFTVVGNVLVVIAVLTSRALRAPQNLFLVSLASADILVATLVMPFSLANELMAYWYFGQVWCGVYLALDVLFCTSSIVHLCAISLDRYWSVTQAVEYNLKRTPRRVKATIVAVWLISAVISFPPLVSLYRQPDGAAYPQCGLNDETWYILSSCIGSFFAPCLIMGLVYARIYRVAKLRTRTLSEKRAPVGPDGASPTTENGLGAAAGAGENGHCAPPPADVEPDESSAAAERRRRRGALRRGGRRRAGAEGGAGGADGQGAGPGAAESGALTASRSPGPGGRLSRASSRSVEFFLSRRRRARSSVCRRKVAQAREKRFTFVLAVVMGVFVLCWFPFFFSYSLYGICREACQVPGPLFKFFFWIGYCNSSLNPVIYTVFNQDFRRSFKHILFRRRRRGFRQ

[7] = inhibitors of Sendai virus-induced IRF3 signaling, primary screen, TLR/RLR signaling modifier project, cell-based, Sendai virus stimulus, luciferase, 10K MLSCN set (AID 602276); details: HEK293 RL24 IRF3 luciferase reporter, at 10 µM, stronger effect = higher value;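 further: firefly luciferase from ISG56 promoter only with Renilla not read in this screen; 0% = Sendai virus plus DMSO and 100% = medium plus DMSO without virus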
[8] = inhibitors of poly I:C-induced TLR3 signaling, primary screen, cell-based, poly I:C stimulus, luciferase, 10K MLSCN set (AID 602277;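 active means inhibition of the reporter signal at or above 50%; inactive means inhibition below 50%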); details: HEK293-TLR3 RL24 IRF3 luciferase reporter, at 10 µM, stronger effect = higher value

## Cc1ccc(NC(=O)CCC(=O)O)cc1F
[1]
  cell count: 381
  inhibition: 9.4% (inactive)
[2]
  inhibition of aggregation: -13.4% (inactive)
  nuclei count: 97.1%
[3]
  inhibition: -10.9% (inactive)
  nuclei count: 115%
[4]
  fluorescence slope: -0.508 (inactive)
[5]
  NADPH fluorescence slope: -7.1e-05 (inactive)
[6]
  slope: 0.00611 (inactive)
[7]
  inhibition: 16.4% (inactive)
[8]
  inhibition: 24.4% (inactive)

## CCn1c(=O)cc(OCC(=O)NC2CCCCC2)c2ccccc21
[1]
  cell count: 336
  inhibition: 22.2% (inactive)
[2]
  inhibition of aggregation: -2.9% (inactive)
  nuclei count: 110%
[3]
  inhibition: -15.3% (inactive)
  nuclei count: 113%
[4]
  fluorescence slope: -0.263 (inactive)
[5]
  NADPH fluorescence slope: 1.1e-05 (inactive)
[6]
  slope: 0.00609 (inactive)
[7]
  inhibition: 1.11% (inactive)
[8]
  inhibition: 23.9% (inactive)

## CCCCN(C)C(=O)CS(=O)(=O)Cc1nc(-c2cccc(OC)c2)oc1C
[1]
  cell count: 737
  inhibition: 1.1% (inactive)
[2]
  inhibition of aggregation: 13.9% (inactive)
  nuclei count: 98.3%
[3]
  inhibition: -26.7% (inactive)
  nuclei count: 115%
[4]
  fluorescence slope: -0.518 (inactive)
[5]
  NADPH fluorescence slope: -3.7e-05 (inactive)
[6]
  slope: 0.00718 (inactive)
[7]
  inhibition: 16.1% (inactive)
[8]
  inhibition: 16.3% (inactive)

## O=C(CCN1C(=O)C2C3C=CC(C3)C2C1=O)NC1CCCc2ccccc21 (centres undefined)
[1]
  cell count: 411
  inhibition: 7.3% (inactive)
[2]
  inhibition of aggregation: 4.3% (inactive)
  nuclei count: 104%
[3]
  inhibition: -138% (inactive)
  nuclei count: 104%
[4]
  fluorescence slope: -0.441 (inactive)
[5]
  NADPH fluorescence slope: -1.7e-05 (inactive)
[6]
  slope: 0.00567 (inactive)
[7]
  inhibition: 10.7% (inactive)
[8]
  inhibition: 30.7% (inactive)

## Cc1ccc(-n2nnnc2SCC(=O)Nc2c(C)n(C)n(-c3ccccc3)c2=O)cc1
[1]
  cell count: 637
  inhibition: -1.1% (inactive)
[2]
  inhibition of aggregation: 4.2% (inactive)
  nuclei count: 91.4%
[3]
  inhibition: -18.7% (inactive)
  nuclei count: 106%
[4]
  fluorescence slope: -0.583 (inactive)
[5]
  NADPH fluorescence slope: -1.3e-05 (inactive)
[6]
  slope: 0.00453 (inactive)
[7]
  inhibition: -6.61% (inactive)
[8]
  inhibition: -12.3% (inactive)

## CC(C)OC(=O)CSc1nc2cccnc2n1C1CCCCC1
[1]
  cell count: 267
  inhibition: -9.7% (inactive)
[2]
  inhibition of aggregation: -18.5% (inactive)
  nuclei count: 78.8%
[3]
  inhibition: -25.1% (inactive)
  nuclei count: 106%
[4]
  fluorescence slope: -0.592 (inactive)
[5]
  NADPH fluorescence slope: -5.3e-05 (inactive)
[6]
  slope: 0.00357 (inactive)
[7]
  inhibition: 11.2% (inactive)
[8]
  inhibition: 17.9% (inactive)

## COC(=O)Oc1c(Br)c(=O)oc2ccccc12
[1]
  cell count: 594
  inhibition: 7.7% (inactive)
[2]
  inhibition of aggregation: -8.6% (inactive)
  nuclei count: 99.4%
[3]
  inhibition: -49.4% (inactive)
  nuclei count: 110%
[4]
  fluorescence slope: -0.443 (inactive)
[5]
  NADPH fluorescence slope: -3.2e-05 (inactive)
[6]
  slope: 0.00521 (inactive)
[7]
  inhibition: -15.5% (inactive)
[8]
  inhibition: -23.7% (inactive)

## O=C(CNC1CCCCCC1)Nc1ccc(S(=O)(=O)NC2CC2)cc1
[1]
  cell count: 727
  inhibition: -4.8% (inactive)
[2]
  inhibition of aggregation: 3.3% (inactive)
  nuclei count: 104%
[3]
  inhibition: -51.5% (inactive)
  nuclei count: 108%
[4]
  fluorescence slope: -0.49 (inactive)
[5]
  NADPH fluorescence slope: -5.4e-05 (inactive)
[6]
  slope: 0.00449 (inactive)
[7]
  inhibition: 11.1% (inactive)
[8]
  inhibition: 18.7% (inactive)

## CC(O)c1cc2c(cc1NC(=O)c1cnn3c1NC(c1ccco1)CC3C(F)(F)F)OCO2 (centres undefined)
[1]
  cell count: 656
  inhibition: 8.7% (inactive)
[2]
  inhibition of aggregation: -12% (inactive)
  nuclei count: 109%
[3]
  inhibition: -56.3% (inactive)
  nuclei count: 98.9%
[4]
  fluorescence slope: -0.583 (inactive)
[5]
  NADPH fluorescence slope: 3.4e-05 (inactive)
[6]
  slope: 0.00628 (inactive)
[7]
  inhibition: 9.47% (inactive)
[8]
  inhibition: 20.2% (inactive)

## C=COC(=O)CSc1snc(SCC(=O)OC)c1C#N
[1]
  cell count: 300
  inhibition: -6.3% (inactive)
[2]
  inhibition of aggregation: 11.1% (inactive)
  nuclei count: 102%
[3]
  inhibition: -31.9% (inactive)
  nuclei count: 88.9%
[4]
  fluorescence slope: -0.581 (inactive)
[5]
  NADPH fluorescence slope: -4.2e-06 (inactive)
[6]
  slope: 0.00524 (inactive)
[7]
  inhibition: 15.5% (inactive)
[8]
  inhibition: 18.4% (inactive)

## CCCc1cc(C(=O)Nc2ccc(C(C)=O)cc2)no1
[1]
  cell count: 566
  inhibition: -4.4% (inactive)
[2]
  inhibition of aggregation: 1.1% (inactive)
  nuclei count: 128%
[3]
  inhibition: -58.4% (inactive)
  nuclei count: 110%
[4]
  fluorescence slope: -0.559 (inactive)
[5]
  NADPH fluorescence slope: 1.4e-06 (inactive)
[6]
  slope: 0.00619 (inactive)
[7]
  inhibition: 15.4% (inactive)
[8]
  inhibition: -5.79% (inactive)

## O=C(OCN1C(=O)c2ccccc2C1=O)C1CCCCC1
[1]
  cell count: 391
  inhibition: 3.5% (inactive)
[2]
  inhibition of aggregation: 3.5% (inactive)
  nuclei count: 95.3%
[3]
  inhibition: -43.8% (inactive)
  nuclei count: 113%
[4]
  fluorescence slope: -0.348 (inactive)
[5]
  NADPH fluorescence slope: -5e-05 (inactive)
[6]
  slope: 0.00442 (inactive)
[7]
  inhibition: 6.81% (inactive)
[8]
  inhibition: 12.4% (inactive)

## CCN(CC)c1nc2nonc2nc1N(CC)CC
[1]
  cell count: 314
  inhibition: -11.8% (inactive)
[2]
  inhibition of aggregation: -1.5% (inactive)
  nuclei count: 100%
[3]
  inhibition: -12.1% (inactive)
  nuclei count: 94.7%
[4]
  fluorescence slope: -0.446 (inactive)
[5]
  NADPH fluorescence slope: -5.6e-05 (inactive)
[6]
  slope: 0.00553 (inactive)
[7]
  inhibition: 14.3% (inactive)
[8]
  inhibition: 21.8% (inactive)

## CC(C)(C)OC(=O)NCCc1nnc(SCC(=O)c2ccc(Cl)cc2)o1
[1]
  cell count: 282
  inhibition: -3.2% (inactive)
[2]
  inhibition of aggregation: 36.8% (inactive)
  nuclei count: 77.1%
[3]
  inhibition: -56.7% (inactive)
  nuclei count: 85.4%
[4]
  fluorescence slope: -0.495 (inactive)
[5]
  NADPH fluorescence slope: 1.3e-05 (inactive)
[6]
  slope: 0.00407 (inactive)
[7]
  inhibition: 5.48% (inactive)
[8]
  inhibition: 34.1% (inactive)
